The results in this text go back to PubChem BioAssay (NCATS).

Each structure is given as a SMILES string. “And” between values parts separate entries of the source, which are not always exact repeats. Equal entries are not always repeated. Unmarked numbers belong to inactive results. Results filed as inconclusive are left out. The source made the active and inactive calls. Unless noted, calls follow the shape of the dose curve; as a rule, active = well fitted curve in the direction sought with a large enough effect; inconclusive = small, poorly fitted or top-dose-only effect, or another doubt; inactive = no such curve, though single readings can be large; an effect the other way counts as inactive or inconclusive.

Test [1] can be described thus: Cell Viability - SH-SY5Y (AID 544).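 Also: cells exposed to compound for 40 hours; nearly all actives have a fitted effect of over 55% in size.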 Also: potency is read from the fitted curve at half-maximal effect.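 As to viability change, negative = cytotoxic: 0% = DMSO alone and -100% = 100 µM tamoxifen.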 As to conditions: SH-SY5Y neuroblastoma cell viability; viability change, negative = cytotoxic: at 92.2 µM (top of the series). In a few lines: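 Quantitative HTS in SH-SY5Y neuroblastoma cells, 40 hr treatment at 37 °C, ATP content by luciferase luminescence; AC50 from Hill fits.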
Test [2] is described as follows: Cell Viability - Renal Proximal Tubule (AID 545).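 Also: cells exposed to compound for 40 hours; 0% = DMSO only and -100% = 100 µM tamoxifen; nearly all actives have a fitted effect of over 40% in size.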 In a few lines: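 Primary rat renal proximal tubule cells (1000/well) were treated with compounds for 40 hr at 37 °C in complete medium. Intracellular ATP was measured by CellTiter-Glo luminescence, and AC50 values came from Hill-equation fits of concentration-response data.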
Test [3] in a line: Cell Viability - Mesenchymal (AID 546).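 Also: cells exposed to compound for 40 hours before reading.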 Also: potency is read from the fitted curve at half-maximal effect. In outline:
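In this qHTS cytotoxicity format, glomerulus-derived human mesenchymal kidney cells received compound for 40 hr, then luciferase-based ATP quantitation. Concentration-response data were fitted with the Hill equation.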

Test [4] is described as follows: Cell Viability - LYMP2-011 (AID 969).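 Also: cells exposed to compound for 24 hours; nearly all actives have a fitted effect of over 60% in size.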 Also: potency is read from the fitted curve at half-maximal effect.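 As to viability change, negative = cytotoxic: 0% = DMSO only and full inhibition = 92 µM tetraoctylammonium bromide.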 In outline:
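Cells seeded at 2500 per well rest 5 hr before compound addition, then incubate 24 hr at 37 C. CellTiter-Glo reagent is added for 30 min at room temperature before luminescence detection.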

Test [5] in a line: Cell Viability - LYMP2-010 (AID 981).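 Also: cells exposed to compound for 24 hours at 37 °C; nearly all actives have a fitted effect of over 55% in size.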 Also: potency is read from the fitted curve at half-maximal effect. In a few lines:
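This 24 hr viability screen uses LYMP2-010 lymphoblastoid cells, quantifies ATP via luciferase luminescence, and derives AC50 from Hill fits of qHTS concentration-response data.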

A short description of test [6]: Cell Viability - LYMP2-012 (AID 982).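 Also: cellular ATP by luciferase luminescence where a drop means cytotoxicity; cells exposed to compound for one day before reading; 0% = DMSO only and full loss = 92 µM tetraoctylammonium bromide; nearly all actives have a fitted effect of over 55% in size.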
Test [7] addresses Retinoic acid receptor RXR-alpha (Homo sapiens) (UniProt P19793). Briefly: qHTS assay for small molecule agonists of retinoid X receptor alpha signaling (AID 588544; calls by dose curve;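 also: 0% = DMSO basal wells and 100% = reference agonist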). (In qHTS, concentration-response curves come from the screen itself.)
The target of test [8] is Thyroid hormone receptor beta (Homo sapiens) (UniProt P10828). Nature of the test: qHTS assay for small molecule agonists of thyroid hormone receptor beta signaling (AID 588545; calls by dose curve). In outline: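 Cells (2500/well) were seeded, incubated 4 hrs at 37 C, dosed with a compound series, incubated 18 hrs, loaded with CCF4 dye for 2 hrs at RT, then read for fluorescence. Data were scaled between DMSO (0%) and 10 nM T3 (100%).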

The target of test [9] is Retinoic acid receptor RXR-alpha (Homo sapiens) (UniProt P19793). Briefly: qHTS assay for small molecule antagonists of retinoid X receptor alpha signaling (AID 588546; active = well fitted inhibition curve with a large enough effect in the signal ratio, with a control signal flat, not every such curve was filed as active; the % refers to the signal ratio;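 also: cells stimulated with 9-cis-retinoic acid as agonist; % is scaled to controls: 0 for no effect and ±100 for the full control effect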). Conditions: HEK293T RXRa-UAS-bla, beta-lactamase ratio, antagonist mode. In a few lines:
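Beta-lactamase reporter inhibition, read as CCF4 fluorescence ratio (ex 405, em 460/530 nm) after 2 h at RT. HEK293T UAS-bla cells, 2500/well, were stimulated with 9-cis-RA at 500 or 100 nM final alongside test compound for 18 h at 37 C.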

The target in test [10] is Thyroid hormone receptor beta (Homo sapiens) (UniProt P10828). Briefly: qHTS assay for small molecule antagonists of thyroid hormone receptor beta signaling (AID 588547; active = well fitted inhibition curve with a large enough effect in the signal ratio, with a control signal flat, not every such curve was filed as active; the % refers to the signal ratio;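 also: cells stimulated with 0.4 nM T3 agonist during compound exposure; % is scaled to controls: 0 for no effect and ±100 for the full control effect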). As to conditions: TR-UAS-bla HEK293, beta-lactamase ratio, antagonist mode, 18 h. In outline:
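TR-UAS-bla GripTite HEK293 cells in 2% charcoal/dextran FBS medium were preincubated 4 h at 37 C, given compound (0.59 nM to 92 uM) plus 0.4 nM T3 (final) for 18 h, then CCF4 for 2 h at RT; Hill fit gave IC50.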

A short description of test [11]: qHTS assay for small molecule agonists of the antioxidant response element (ARE) signaling pathway measured by Nrf2-dependant transcriptional activity (AID 720636; active = well fitted curve in the direction sought with a large enough effect in the repeat runs; an effect the other way counts as inactive or inconclusive; also: % of control where 0% means no effect). In outline:
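Quantitative HTS format in HepG2 cells stably expressing an ARE-luciferase reporter; 16 hr compound treatment at 37 C, luciferase signal detected with ONE-Glo.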

Test [12] is described as follows: qHTS assay for small molecule antagonists of the retinoid-related orphan receptor gamma (ROR-gamma) signaling pathway - cell viability counter screen (AID 720652; active = well fitted curve in the direction sought with a large enough effect in the repeat runs; an effect the other way counts as inactive or inconclusive;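 also: compound exposure lasted 16 hr before ATP read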; also: potency is read from the fitted curve at half-maximal effect). In outline:
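ATP-based viability readout in the ROR-gamma reporter CHO cells after 16 hr compound exposure under doxycycline induction.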

The target of test [13] is Nuclear receptor subfamily 1 group I member 2 (Rattus norvegicus) (UniProt Q9R1A7). Nature of the test: qHTS assay for small molecule activators of the rat pregnane X receptor (rPXR) signaling pathway (AID 651751; call rule not given here; also: 0% is about no effect). Conditions: rPXR reporter cells, luciferase (One-Glo), 24 h.
Test [14] is described as follows: qHTS assay for small molecule activators of the human pregnane X receptor (PXR) signaling pathway (AID 720659; call rule not given here; also: 0% is about no effect).
Test [15] is described as follows: Cell Viability - HUV-EC-C (AID 542).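 Also: cells exposed to compound for 40 hours; % is scaled to controls: 0 for no effect and ±100 for the full control effect; nearly all actives have a fitted effect of over 35% in size.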 In a few lines:
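Concentration-dependent ATP loss in HUV-EC-C cells is the measure. Exposure lasts 40 hr at 37 °C; luminescence follows CellTiter-Glo addition, and Hill fits give AC50.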

Test [16] in a line: Cell Viability - LYMP1-003 - Assay at 40 hr (AID 964). Also: % is scaled to controls: 0 for no effect and ±100 for the full control effect; nearly all actives have a fitted effect of over 60% in size. In outline:
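Acute toxicity is scored as a concentration-dependent loss of intracellular ATP in LYMP1-003 cells (2500/well, complete medium) after 40 hr at 37 C, measured by CellTiter-Glo luminescence; AC50 values derive from standard Hill modelling.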

Test [17] is described as follows: Cell Viability - LYMP2-002 (AID 977).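 Also: compound exposure lasted 24 h at 37 °C.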 Also: potency is read from the fitted curve at half-maximal effect. In a few lines: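 In this qHTS viability screen, 2500 human lymphoblastoid cells per well receive compound for 24 hr at 37 C, and luciferase-based ATP luminescence gives the viability signal. Tetraoctylammonium bromide serves as positive control.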
The target in test [18] is Peroxisome proliferator-activated receptor delta (Homo sapiens) (UniProt Q03181). Briefly: qHTS assay for small molecule agonists of peroxisome proliferator-activated receptor delta signaling (AID 588534; calls by dose curve;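 also: 0% = DMSO basal wells and 100% = positive control agonist at 10 µM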). In outline: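 EC50 and efficacy values derive from Hill fits of a concentration series in a beta-lactamase reporter cell assay. Exposure is 18 hrs at 37 C, with CCF4 fluorescence as the readout.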

The nature of test [19]: qHTS assay for environmental chemicals that activate the Aryl hydrocarbon Receptor (AhR) signaling pathway (AID 651777). Also: % of control where 0% means no effect; nearly all actives have a fitted effect of over 15% in size. Conditions: 1A2-DRE human hepatoma cells, luciferase, 24 h; activation: active compounds read high. In a few lines:
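Quantitative HTS in stably transfected human liver-derived cells whose luciferase gene sits downstream of the CYP1A2 promoter and dioxin response element. After 24 hr exposure at 37 C, One-Glo luminescence was measured.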

A short description of test [20]: qHTS assay for small molecule disruptors of the mitochondrial membrane potential - 1 hr assay (AID 651754; calls by dose curve; also: nearly all actives have a fitted effect of over 35% in size; also: potency is read from the fitted curve at half-maximal effect). In a few lines: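 In this qHTS format, a 1 hr compound treatment of HepG2 cells precedes Mito-MPS staining, and membrane potential is judged from aggregate (red) against monomer (green) fluorescence intensity.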

Thyroid hormone receptor beta (Homo sapiens), sequence (P10828 whole entry, looked up): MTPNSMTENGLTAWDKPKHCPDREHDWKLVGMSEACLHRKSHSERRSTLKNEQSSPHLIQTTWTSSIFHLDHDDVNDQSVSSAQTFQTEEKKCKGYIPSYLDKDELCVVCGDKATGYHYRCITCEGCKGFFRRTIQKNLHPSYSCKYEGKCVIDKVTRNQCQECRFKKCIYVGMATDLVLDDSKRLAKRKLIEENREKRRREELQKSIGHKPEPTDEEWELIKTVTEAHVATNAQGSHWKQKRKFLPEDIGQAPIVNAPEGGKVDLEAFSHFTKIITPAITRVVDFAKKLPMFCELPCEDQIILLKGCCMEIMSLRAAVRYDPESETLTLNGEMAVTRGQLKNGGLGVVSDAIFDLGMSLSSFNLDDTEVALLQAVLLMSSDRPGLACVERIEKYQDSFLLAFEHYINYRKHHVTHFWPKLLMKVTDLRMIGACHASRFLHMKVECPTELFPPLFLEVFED
Peroxisome proliferator-activated receptor delta (Homo sapiens), sequence (Q03181 whole entry, looked up): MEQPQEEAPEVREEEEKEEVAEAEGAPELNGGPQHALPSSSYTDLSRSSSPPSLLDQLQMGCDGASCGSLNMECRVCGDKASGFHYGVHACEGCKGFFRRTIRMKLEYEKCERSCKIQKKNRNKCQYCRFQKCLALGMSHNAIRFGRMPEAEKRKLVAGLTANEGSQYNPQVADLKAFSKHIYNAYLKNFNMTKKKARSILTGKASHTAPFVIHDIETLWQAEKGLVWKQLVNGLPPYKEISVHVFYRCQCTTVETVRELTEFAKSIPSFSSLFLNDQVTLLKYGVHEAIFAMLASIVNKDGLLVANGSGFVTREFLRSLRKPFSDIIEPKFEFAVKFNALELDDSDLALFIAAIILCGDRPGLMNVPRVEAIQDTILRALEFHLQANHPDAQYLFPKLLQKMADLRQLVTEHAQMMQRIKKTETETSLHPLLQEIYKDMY
Nuclear receptor subfamily 1 group I member 2 (Rattus norvegicus), sequence (Q9R1A7 whole entry, looked up): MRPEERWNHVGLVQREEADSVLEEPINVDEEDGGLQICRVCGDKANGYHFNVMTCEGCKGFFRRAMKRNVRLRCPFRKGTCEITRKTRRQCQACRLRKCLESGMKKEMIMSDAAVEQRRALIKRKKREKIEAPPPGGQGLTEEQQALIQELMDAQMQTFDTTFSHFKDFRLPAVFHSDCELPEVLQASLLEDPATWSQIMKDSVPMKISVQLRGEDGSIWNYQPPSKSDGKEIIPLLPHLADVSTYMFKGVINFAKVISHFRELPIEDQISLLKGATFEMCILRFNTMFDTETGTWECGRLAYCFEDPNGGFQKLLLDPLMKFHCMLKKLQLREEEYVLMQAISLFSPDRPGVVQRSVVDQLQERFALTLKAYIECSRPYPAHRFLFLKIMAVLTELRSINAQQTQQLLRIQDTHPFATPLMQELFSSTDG
Retinoic acid receptor RXR-alpha (Homo sapiens), sequence (P19793 whole entry, looked up): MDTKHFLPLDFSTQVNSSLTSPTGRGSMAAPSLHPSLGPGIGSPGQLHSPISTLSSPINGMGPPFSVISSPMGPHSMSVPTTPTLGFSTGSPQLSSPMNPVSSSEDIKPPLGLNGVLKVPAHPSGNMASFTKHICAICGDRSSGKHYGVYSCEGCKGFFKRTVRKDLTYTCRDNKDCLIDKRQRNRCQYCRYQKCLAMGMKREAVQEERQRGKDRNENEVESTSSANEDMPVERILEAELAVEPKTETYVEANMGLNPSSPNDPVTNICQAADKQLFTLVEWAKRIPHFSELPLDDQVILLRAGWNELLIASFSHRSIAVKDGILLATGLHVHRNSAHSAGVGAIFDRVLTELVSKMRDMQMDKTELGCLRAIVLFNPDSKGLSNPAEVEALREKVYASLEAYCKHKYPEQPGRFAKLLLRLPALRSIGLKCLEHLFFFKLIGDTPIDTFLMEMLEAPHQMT

Turning to `Cc1ccc(N=C=O)cc1N=C=O`, the Potency entry in test [1], in test [3], in test [4], in test [5], in [6] and in [8] was “inactive” throughout. Moreover, the Potency result in [11] and in [12] was “inactive” in each case. Besides, the compound was called inactive in test [2], in test [7] and in [14]. Besides, the max response in test [9] is 6.03% and 0.743%; in [13], 5.64% and 2.33%. Besides, in test [10], the activity change % (negative = inhibition) was -8.5%.

Turning to `Oc1cc(Cl)ccc1Cl`, the Potency result in test [15], in [1], in test [3], in [16], in test [17] and in test [5] was “inactive” in each case. Besides, the Potency result in test [6], in [8], in test [11] and in test [12] was “inactive” each time. In addition, the compound was called inactive in test [2], in test [18], in test [7] and in test [14]. Further, the max response in test [9] is 8.9% and 7.36%; in test [13] it was -2.5% and -2.48%. Further, the activity change % (negative = inhibition) in [10] is -3.5%. In addition, the activation in test [19] was -0.282% and -1.1%.

For `O=[N+]([O-])/C=C/c1ccccc1`, the Potency in [1] was 12.6 µM (active); in test [3], 25.1 µM (active); in test [4] it was 50.1 µM (active); in [17] it was 39.8 µM (active); in [5] it was 50.1 µM (active); in test [12], 37.6 µM (active). The Potency result in test [16], in test [8] and in [20] was “inactive” throughout. Besides, the compound was called inactive in test [18] and in test [7]. In addition, the max response in test [9] is -0.636%. In test [10], the activity change % (negative = inhibition) is -15.9%.

Take `C(CCOCC1CO1)COCC1CO1` (centres undefined): the Potency in [1] was 31.6 µM (active). For the same compound, the call in test [2], in test [18], in test [7] and in [14] was inactive. In addition, the Potency result in [3], in test [4], in [17], in test [8], in test [20] and in test [11] was “inactive” throughout. The Potency entry in [12] was “inactive”. Further, the max response in [9] was 15.6%; in test [13] it was 2.78%. Besides, the activity change % (negative = inhibition) in [10] was 16.3%.

In the case of `CC(C)(C)OOC(=O)c1ccccc1`, the Potency result in test [15], in [3], in test [16], in test [4], in test [5] and in [6] was “inactive” throughout. Besides, the Potency entry in test [20], in [11] and in test [12] was “inactive” throughout. Further, the outcome in test [2], in test [18], in [7] and in test [14] was inactive. The max response was 2.22% and 6.61% in [9]; 2.87% and -0.927% in test [13]. Moreover, the activity change % (negative = inhibition) in test [10] was 11.4%. The activation in test [19] is -1.19% and 0.23%.

As to `O=C(O)CCl`, the Potency result in test [1], in [3], in [16], in test [4], in [17] and in [6] was “inactive” each time. For the same compound, the Potency entry in test [8] and in test [20] was “inactive” in each case. In addition, the outcome in test [7] and in [14] was inactive. Further, the max response in test [9] was -2.41%; in [13], 9.97%. Besides, the activity change % (negative = inhibition) in [10] is -0.364%.

With `Cc1cc(C)cc(OP(=O)(Oc2cc(C)cc(C)c2)Oc2cc(C)cc(C)c2)c1`, the Potency entry in [15], in test [1], in test [3], in test [16], in test [4] and in [17] was “inactive” throughout. Moreover, the Potency entry in test [5], in test [6], in test [8] and in test [11] was “inactive” throughout. In addition, the compound was called inactive in [2] and in [7]. Further, the max response in test [9] was 28.5%. Also, the Potency in test [20] was 11.9 µM (active). For the same compound, the activation in test [19] is 12.8%.

In the case of `O=C(O)C(Br)CBr` (centres undefined), the Potency result in test [15], in [3], in [5], in test [6], in [8] and in test [20] was “inactive” in each case. Further, in [12], the Potency entry was “inactive”. In addition, the call in test [2], in test [18], in test [7] and in test [14] was inactive. In addition, the activity change % (negative = inhibition) in test [10] is 10.8%. Moreover, the activation in [19] is 2.43%. Also, the max response in test [13] was -3.61%.
